Source: PubChem BioAssay (EPA / NIEHS)
The source made the active and inactive calls. Rule for the calls: active = hit-call score of the fitted dose curve at least 0.9, where 1 is the maximum; inactive = score below 0.9.

Assays:
[1] = APR_HepG2_NuclearSize_72hr: Apredica 72-hour HepG2 Assay for Nuclear Size (AID 2282925); details: high-content imaging, actives raise or lower the signal
Method in brief: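 Compounds (0.39–200 uM, final DMSO 0.5%) were applied to HepG2 for 72 hr. Cells were then formaldehyde-fixed, permeabilized and labelled with Hoechst 33342. Nuclear diameter was quantified from six images per well.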

[2] = ATG_CRE_CIS: Attagene CIS-FACTORIAL HepG2 Assay for human cAMP Responsive Element (CRE) binding protein 3 (AID 2282926); details: HepG2 CRE cis-reporter, Attagene multiplexed mRNA; actives raise or lower the signal
Method in brief: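 Induced reporter mRNA from a CRE cis element, measured in HepG2 among many multiplexed units at 24 h. Detection used RT-PCR plus capillary electrophoresis of fluorescent fragments; DMSO served as negative control.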

[3] = target: CCAAT/enhancer-binding protein beta (Homo sapiens) (UniProt P17676); experiment: ATG_C_EBP_CIS: Attagene CIS-FACTORIAL HepG2 Assay for human CCAAT/Enhancer Binding Protein (C/EBP) beta (AID 2282927); details: HepG2 Attagene cis-factorial transcription factor reporter; actives raise or lower the signal
Method in brief: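 RT-PCR/capillary electrophoresis fluorescence of reporter mRNA, 24 h post-dose, in HepG2 cells carrying transfected cis-promoter reporter units. Bidirectional curve fitting against DMSO baseline captures gain or loss of signal.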

[4] = ATG_CMV_CIS: Attagene CIS-FACTORIAL HepG2 Assay for human CMV (Internal Marker) (AID 2282928); details: HepG2 CMV promoter reporter, transcription factor profiling; actives raise or lower the signal;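 note: endpoint acts as a background internal control marker rather than a target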
Method in brief: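 Reporter transcripts from transfected HepG2 cells are isolated after 24 h of chemical dosing, reverse-transcribed and amplified. Fragments labeled with 6-FAM are cut with HpaI and quantified by capillary electrophoresis; DMSO defines baseline.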

[5] = ATG_DR4_LXR_CIS: Attagene CIS-FACTORIAL HepG2 Assay for human Liver X Receptor (LXR), DR4 submotif (AID 2282929); details: HepG2 Attagene DR4 cis-reporter, mRNA transcription; actives raise or lower the signal
Method in brief: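 Endogenous factor activity at a DR4 cis-element is read as reporter mRNA in transiently transfected HepG2 cells. Exposure lasts 24 h; transcripts are amplified, fluorescently labelled and sized by capillary electrophoresis, with DMSO as baseline.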

[6] = ATG_AP_2_CIS: Attagene CIS-FACTORIAL HepG2 Assay for human Activator Protein 2 (AP-2) (AID 2282932); details: HepG2 AP-2 cis-reporter, Attagene transcription factor profiling; actives raise or lower the signal
Method in brief: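 Cells (HepG2) transfected with promoter-driven reporter constructs, treated 24 h. Total RNA reverse-transcribed, reporter cDNA PCR-amplified, FAM-labelled by primer extension, digested, resolved by capillary electrophoresis. Activity fitted both directions versus DMSO.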

[7] = ATG_BRE_CIS: Attagene CIS-FACTORIAL HepG2 Assay for human Bone Morphogenetic Protein (BMP) Response Element (BRE) (AID 2282933); details: HepG2 BMP response element reporter, Attagene transcription factor profiling; actives raise or lower the signal
Method in brief: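 Transient MRTU transfection of human HepG2 liver cells; 24 h compound treatment; total RNA isolated, reverse-transcribed, PCR-amplified, 6-FAM labelled, HpaI-cut, capillary electrophoresis. DMSO = negative control/baseline, bidirectional fit.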

[8] = target: Retinoic acid receptor alpha (Homo sapiens) (UniProt P10276); experiment: ATG_DR5_RAR_CIS: Attagene CIS-FACTORIAL HepG2 Assay for human Retinoic Acid Receptor Alpha (RARE), DR5 submotif (AID 2282934); details: HepG2 Attagene cis-factorial RARE DR5 reporter, mRNA; actives raise or lower the signal;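 for AC50: reporter responds to endogenous RAR alpha beta and gamma in HepG2 not RARA alone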
Method in brief: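 HepG2 cells transiently transfected with multiplexed reporter units under cis (DR5 RARE) promoters, so endogenous transcription factor activity is measured. After 24 h compound exposure, reporter mRNA is quantified by RT-PCR with fluorescent labelling and capillary electrophoresis; bidirectional fitting versus DMSO.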

[9] = target: Transcription factor E2F1 (Homo sapiens) (UniProt Q01094); experiment: ATG_E2F_CIS: Attagene CIS-FACTORIAL HepG2 Assay for human E2F Transcription Factor 1 (AID 2282935); details: HepG2 Attagene cis-reporter, E2F reporter RNA transcripts; actives raise or lower the signal
Method in brief: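 First, HepG2 cells were transfected with reporter transcription units. Next, they were dosed for 24 h. Then RNA was isolated, converted to cDNA, PCR-amplified, FAM-labeled, HpaI-digested and analyzed by capillary electrophoresis.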

[10] = ATG_E_Box_CIS: Attagene CIS-FACTORIAL HepG2 Assay for human Enhancer Box (E-box) (AID 2282936); details: HepG2 E-box cis-reporter transcription, actives raise or lower the signal
Method in brief: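 Endogenous transcription factor activity was sensed in human HepG2 liver cells through transfected cis-promoter reporter units. After 24 h of dosing, total RNA was reverse-transcribed and reporter cDNA resolved by capillary electrophoresis.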

[11] = ATG_M_61_CIS: Attagene CIS-FACTORIAL HepG2 Assay for M61 Transcription Factor (Internal Marker) (AID 2282937); details: HepG2 Attagene CIS-FACTORIAL M61 internal marker reporter; actives raise or lower the signal
Method in brief: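 This endpoint serves as an internal background control within a multiplexed HepG2 cis-reporter panel. Cells are exposed for 24 h; reporter mRNA is amplified, fluorescently labelled and sized by capillary electrophoresis, with DMSO as negative control.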

[12] = ATG_EGR_CIS: Attagene CIS-FACTORIAL HepG2 Assay for human Early Growth Response 1 (EGR1) (AID 2282938); details: HepG2 Attagene CIS-FACTORIAL EGR reporter mRNA; actives raise or lower the signal
Method in brief: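 HepG2, transient MRTU transfection (cis promoters), 24 h compound. RNA → RT (oligo-dT) → PCR → 6-FAM labelling → HpaI cut → CE fluorescence. Bidirectional fit, DMSO baseline.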

[13] = ATG_M_19_CIS: Attagene CIS-FACTORIAL HepG2 Assay for M19 Transcription Factor (Internal Marker) (AID 2282939); details: HepG2 Attagene CIS-FACTORIAL M19 internal marker reporter; actives raise or lower the signal
Method in brief: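 Transfect HepG2 with MRTU reporter library → dose chemical, 24 h → isolate total RNA, reverse-transcribe with oligo(dT) → PCR, 6-FAM label, HpaI cut (2 h, 37 C) → capillary electrophoresis. Bidirectional fit vs DMSO.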

[14] = ATG_ERE_CIS: Attagene CIS-FACTORIAL HepG2 Assay for Estrogen Response Element (ERE) (AID 2282940); details: HepG2 ERE cis-reporter, Attagene RNA transcript; actives raise or lower the signal
Method in brief: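 Transient MRTU transfection of human HepG2; cis-element promoters; 24 h dosing; total RNA → RT (oligo dT) → PCR → 6-FAM primer extension → HpaI digest → CE fluorescence. Bidirectional fit, DMSO baseline.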

[15] = ATG_Ets_CIS: Attagene CIS-FACTORIAL HepG2 Assay for human Erythroblast Transformation Specific (ETS) (AID 2282941); details: HepG2 ETS cis-reporter transcription, actives raise or lower the signal
Method in brief: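 Bidirectional fit versus DMSO of reporter mRNA signal, detected by RT-PCR and capillary electrophoresis in HepG2 cells transiently transfected with cis-element reporters and dosed 24 h.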

[16] = target: Hepatocyte nuclear factor 3-beta (Homo sapiens) (UniProt Q9Y261); experiment: ATG_FoxA2_CIS: Attagene CIS-FACTORIAL HepG2 Assay for human Forkhead box A2 (FOXA2) (AID 2282942); details: HepG2 cis-reporter transcription factor activity, 24 h; actives raise or lower the signal
Method in brief: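 Cells: HepG2, transient multiplex reporter transfection. Exposure 24 h. Detection: reporter-specific RT-PCR, fluorescent labelling, restriction digest, capillary electrophoresis. Analysis: bidirectional curve fit, DMSO as negative control.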

[17] = ATG_FoxO_CIS: Attagene CIS-FACTORIAL HepG2 Assay for human Forkhead box O (FoxO) (AID 2282943); details: HepG2 Attagene cis-reporter, FoxO element, mRNA; actives raise or lower the signal
Method in brief: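 HepG2 cells transiently transfected with cis-promoter-driven multiple reporter transcription units; 24 h after chemical dosing, reporter mRNA quantified by RT-PCR, fluorescent primer extension, HpaI digestion and capillary electrophoresis. Bidirectional fitting versus DMSO baseline.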

[18] = ATG_GATA_CIS: Attagene CIS-FACTORIAL HepG2 Assay for human GATA Binding Protein (AID 2282944); details: HepG2 GATA cis-element reporter, Attagene multiplex mRNA; actives raise or lower the signal
Method in brief: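 Transient MRTU transfection, HepG2, 24 h compound exposure. Total RNA → oligo(dT) RT → PCR → 6-FAM primer extension → HpaI cut → CE. Bidirectional fit vs DMSO.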

[19] = target: Aryl hydrocarbon receptor (Homo sapiens) (UniProt P35869); experiment: ATG_Ahr_CIS: Attagene CIS-FACTORIAL HepG2 Assay for human Aryl Hydrocarbon Receptor (Ahr) (AID 2282930); details: HepG2 AhR cis-factorial reporter transcription; actives raise or lower the signal
Method in brief: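 HepG2 cells transiently transfected with cis-element-driven multiplexed reporter transcription units; endogenous transcription factor activity measured as reporter mRNA 24 h after dosing. RT-PCR, 6-FAM labelling, HpaI digestion, capillary electrophoresis; bidirectional fitting versus DMSO baseline.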

Measured: AC50

Aryl hydrocarbon receptor (Homo sapiens), sequence (P35869 whole entry, looked up): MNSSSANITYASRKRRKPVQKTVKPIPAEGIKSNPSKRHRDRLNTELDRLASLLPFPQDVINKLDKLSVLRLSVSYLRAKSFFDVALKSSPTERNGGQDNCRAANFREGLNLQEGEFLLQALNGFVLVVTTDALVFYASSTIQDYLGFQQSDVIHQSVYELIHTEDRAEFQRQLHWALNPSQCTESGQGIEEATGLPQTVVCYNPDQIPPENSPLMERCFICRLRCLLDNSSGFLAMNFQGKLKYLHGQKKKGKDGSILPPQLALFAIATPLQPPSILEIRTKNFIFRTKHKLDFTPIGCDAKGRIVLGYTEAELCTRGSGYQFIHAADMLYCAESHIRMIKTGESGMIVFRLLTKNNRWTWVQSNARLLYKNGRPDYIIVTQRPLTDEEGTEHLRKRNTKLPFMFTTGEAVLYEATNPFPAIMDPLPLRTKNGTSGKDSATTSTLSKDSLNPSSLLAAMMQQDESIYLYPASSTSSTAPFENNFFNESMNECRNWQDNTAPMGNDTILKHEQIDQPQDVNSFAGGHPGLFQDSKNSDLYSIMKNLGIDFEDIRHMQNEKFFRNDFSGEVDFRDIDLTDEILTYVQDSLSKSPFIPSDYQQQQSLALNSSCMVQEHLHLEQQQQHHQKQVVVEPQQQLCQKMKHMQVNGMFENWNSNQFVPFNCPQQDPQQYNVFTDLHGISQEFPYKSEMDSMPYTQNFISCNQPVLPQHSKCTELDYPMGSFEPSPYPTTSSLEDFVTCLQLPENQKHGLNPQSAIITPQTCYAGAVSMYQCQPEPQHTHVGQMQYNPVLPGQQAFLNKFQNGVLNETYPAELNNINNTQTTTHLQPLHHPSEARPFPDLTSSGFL
CCAAT/enhancer-binding protein beta (Homo sapiens), sequence (P17676 whole entry, looked up): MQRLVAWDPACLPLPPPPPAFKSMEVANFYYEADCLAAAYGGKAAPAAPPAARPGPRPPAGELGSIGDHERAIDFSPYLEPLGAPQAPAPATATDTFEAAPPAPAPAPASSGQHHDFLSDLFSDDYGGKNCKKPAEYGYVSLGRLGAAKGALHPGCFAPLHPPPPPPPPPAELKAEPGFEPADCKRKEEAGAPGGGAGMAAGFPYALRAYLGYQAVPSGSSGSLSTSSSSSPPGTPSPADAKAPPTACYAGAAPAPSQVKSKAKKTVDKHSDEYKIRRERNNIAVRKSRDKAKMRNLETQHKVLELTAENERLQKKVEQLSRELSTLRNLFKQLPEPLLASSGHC
Hepatocyte nuclear factor 3-beta (Homo sapiens), sequence (Q9Y261 whole entry, looked up): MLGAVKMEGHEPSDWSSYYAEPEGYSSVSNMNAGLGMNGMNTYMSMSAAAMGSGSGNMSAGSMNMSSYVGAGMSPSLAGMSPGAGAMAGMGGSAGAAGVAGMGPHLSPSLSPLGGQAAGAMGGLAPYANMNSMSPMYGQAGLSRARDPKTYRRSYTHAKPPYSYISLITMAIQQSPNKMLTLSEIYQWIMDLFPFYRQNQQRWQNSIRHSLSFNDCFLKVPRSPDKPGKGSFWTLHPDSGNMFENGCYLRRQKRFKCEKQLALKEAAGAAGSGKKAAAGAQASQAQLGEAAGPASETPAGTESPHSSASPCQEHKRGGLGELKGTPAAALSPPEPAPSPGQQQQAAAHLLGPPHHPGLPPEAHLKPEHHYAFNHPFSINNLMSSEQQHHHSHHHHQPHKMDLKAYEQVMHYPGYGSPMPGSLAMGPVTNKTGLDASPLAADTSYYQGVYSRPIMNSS
Retinoic acid receptor alpha (Homo sapiens), sequence (P10276 whole entry, looked up): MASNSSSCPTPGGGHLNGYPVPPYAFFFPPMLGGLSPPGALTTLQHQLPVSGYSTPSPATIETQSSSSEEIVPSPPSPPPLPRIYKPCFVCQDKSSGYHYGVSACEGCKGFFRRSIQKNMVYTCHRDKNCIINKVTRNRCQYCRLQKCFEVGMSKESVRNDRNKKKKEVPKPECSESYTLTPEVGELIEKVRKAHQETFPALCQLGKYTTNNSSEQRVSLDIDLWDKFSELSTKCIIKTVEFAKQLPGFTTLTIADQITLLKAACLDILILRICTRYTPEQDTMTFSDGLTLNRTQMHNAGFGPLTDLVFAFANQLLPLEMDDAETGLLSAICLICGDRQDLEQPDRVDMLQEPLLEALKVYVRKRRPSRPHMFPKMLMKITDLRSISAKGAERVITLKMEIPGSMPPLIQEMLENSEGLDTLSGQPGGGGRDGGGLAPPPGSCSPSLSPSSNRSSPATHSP
Transcription factor E2F1 (Homo sapiens), sequence (Q01094 whole entry, looked up): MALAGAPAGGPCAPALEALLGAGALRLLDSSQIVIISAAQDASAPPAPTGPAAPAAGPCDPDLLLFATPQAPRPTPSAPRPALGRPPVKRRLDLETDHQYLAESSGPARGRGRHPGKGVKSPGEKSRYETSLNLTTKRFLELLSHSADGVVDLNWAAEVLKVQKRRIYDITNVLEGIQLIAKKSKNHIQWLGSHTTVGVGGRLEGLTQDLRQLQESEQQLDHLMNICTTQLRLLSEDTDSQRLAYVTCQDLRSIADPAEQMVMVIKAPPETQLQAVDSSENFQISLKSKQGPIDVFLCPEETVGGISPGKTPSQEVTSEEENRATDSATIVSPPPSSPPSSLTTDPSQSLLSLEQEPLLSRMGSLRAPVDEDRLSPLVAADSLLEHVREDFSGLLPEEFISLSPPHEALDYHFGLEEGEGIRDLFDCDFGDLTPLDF

OC(c1ccc(Cl)cc1)(c1ccc(Cl)cc1)C(Cl)(Cl)Cl
not listed: [19]
inactive: all other assays above

CCOc1nc(F)cc2nc(S(=O)(=O)Nc3c(Cl)cccc3Cl)nn12
not listed: [8] | [17]
inactive: all other assays above

C=C(C)CN(CC)c1c([N+](=O)[O-])cc(C(F)(F)F)cc1[N+](=O)[O-]
active: [5] 50 µM | [8] 18.4 µM | [14] 31.2 µM
not listed: [12] | [17]
inactive: all other assays above

CCNC(=O)NC(=O)C(C#N)=NOC
active: [14] 50 µM
not listed: [12]
inactive: all other assays above

Clc1nc(Cl)nc(Nc2ccccc2Cl)n1
active: [2] 76.6 µM | [3] 75.5 µM | [4] 27.4 µM
not listed: [12] | [17]
inactive: all other assays above

CCOC(=O)C(C)OC(=O)c1cc(Oc2ccc(C(F)(F)F)cc2Cl)ccc1[N+](=O)[O-] (stereo not drawn)
active: [19] 14.7 µM | [7] 17.8 µM | [14] 34.1 µM
not listed: [12]
inactive: all other assays above

CC(C)C1(C)N=C(c2ncccc2C(=O)O)NC1=O (stereo not drawn)
not listed: [8] | [17]
inactive: all other assays above

CSC(=O)c1c(C(F)F)nc(C(F)(F)F)c(C(=O)SC)c1CC(C)C
active: [5] 4.51 µM | [19] 81.5 µM | [8] 1.28 µM | [14] 3.83 µM
not listed: [12]
inactive: all other assays above

Cn1c(-c2ccccc2)cc(-c2ccccc2)[n+]1C
not listed: [17]
inactive: all other assays above

CCN(CC)C(=O)C(C)Oc1cccc2ccccc12 (stereo not drawn)
active: [2] 2.24 µM | [3] 1.2 µM | [19] 14.9 µM | [7] 14.4 µM | [14] 25.2 µM
not listed: [8] | [12]
inactive: all other assays above

CCCC(=NOCC)C1=C(O)CC(CC(C)SCC)CC1=O (stereo not drawn)
not listed: [17]
inactive: all other assays above

Cc1nc(N(C)C)nc(OC(=O)N(C)C)c1C
not listed: [12] | [17]
inactive: all other assays above

CC1(C)C(C=C(Cl)Cl)C1C(=O)OC(C#N)c1cccc(Oc2ccccc2)c1 (stereo not drawn)
active: [5] 30.3 µM | [14] 14.6 µM
not listed: [12]
inactive: all other assays above

O=C1C2CC=CCC2C(=O)N1SC(Cl)(Cl)Cl (stereo not drawn)
not listed: [12] | [17]
inactive: all other assays above

CCOP(=S)(OCC)Oc1nc(Cl)n(C(C)C)n1
active: [5] 6.85 µM | [14] 50 µM
not listed: [12]
inactive: all other assays above
